Results from PubChem BioAssay AID1460 (National Center for Advancing Translational Sciences (NCATS), 2008).
In all, about 270,000 compounds went through this assay and about 5,800 (2.1%) were called active. Roughly 16% stayed inconclusive and do not appear here. The call rests on the fitted dose curve; in most records, active means well fitted inhibition curve with a large enough effect; inconclusive means small, poorly fitted or top-dose-only effect; inactive means flat fitted curve, though single readings scatter. The entries come from a sample that favours actives as a whole. Where a call stands in place of a potency, no number is given.

biological target: Microtubule-associated protein tau (Homo sapiens) (UniProt P10636); experiment: qHTS for Inhibitors of Tau Fibril Formation, Thioflavin T Binding; conditions: recombinant tau K18 P301L (four-repeat tau fragment), heparin-induced fibrillization, ThT fluorescence; series mostly up to 57.4 µM; further: nearly all actives have a fitted effect of over 55% in size
Outline: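 In this qHTS, human K18 P301L tau is incubated with compound and heparin for 6 hr at 37 C, and Thioflavin T fluorescence then reports fibril load.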
Potency means the concentration at half of the fitted maximal effect.

Sequence of Microtubule-associated protein tau (Homo sapiens) (P10636 561-689 P618L limits assumed): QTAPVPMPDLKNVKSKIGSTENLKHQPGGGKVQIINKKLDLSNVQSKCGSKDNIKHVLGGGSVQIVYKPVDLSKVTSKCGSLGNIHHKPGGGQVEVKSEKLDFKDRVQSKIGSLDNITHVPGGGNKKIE

SMILES | Potency
C=CCN1CCC23c4c5ccc(O)c4O[C@H]2C(=O)CC[C@@]3(O)C1C5 (some centres undefined) | inactive
CCCCC(=O)N/N=C/c1c(O)n(CC)c(=S)n(CC)c1=O | inactive
CC1=C(C(=O)Nc2ccccc2)SCCO1 | inactive
C=CCSSCC=C | inactive
Cc1nn(Cc2ccccc2Cl)c(Cl)c1C(=O)OC(C(=O)NC(N)=O)C(C)C (centres undefined) | inactive
CCN1CC2C3CCC(C)(O3)C2C1 (centres undefined) | inactive
Cc1nnc(NC(=O)c2cccn(Cc3cccc(F)c3)c2=O)s1 | inactive
COc1cccc(-c2nc3ccc(N4CCN(C)CC4)cc3[nH]2)c1 | inactive
Cc1ccc(NC(=O)N(Cc2ccc3c(c2)OCO3)C2CCN(Cc3ccccc3)CC2)cc1F | inactive
C1CC[C@H]([C@@]23C[C@H](C[C@H]4CCCN[C@H]42)[C@@H]2CCCCN2C3)NC1 | inactive
c1ccc(C2NCc3ccccc3-n3cccc32)cc1 (centres undefined) | inactive
C[C@@]12CCC3C(CC[C@@H]4CC(O)CC[C@@]34C)C1CCC2O (some centres undefined) | inactive
O=C(c1cc2nc(-c3ccccc3)cc(-c3ccccc3)n2n1)N1CCC2(CC1)OCCO2 | inactive
Cc1ccc(Cn2nnnc2CN2CCC(n3nnc4ccccc43)CC2)cc1 | inactive
CC1=CC(=Cc2sc3ccccc3[n+]2C)C=C(C)O1 | 15.8 µM (active)
CCC1(C)CC(CCNCc2ccc(N(C)C)cc2)(c2ccc(F)cc2)CCO1 (centres undefined) | inactive
CCOC(=O)C(O)(c1ccc(NC(=O)c2ccco2)c(OC)c1)C(F)(F)F (centres undefined) | inactive
CCN(CC)c1ccc([N+](=O)[O-])c2cccnc12 | 11.2 µM (active)
Cn1c(O)c(C=Nc2ccc3c(c2)CCC3)c(=O)n(C)c1=O | inactive
Cc1ccc(-n2c(/C=C/c3cccc(C(F)(F)F)c3)nc3ccccc3c2=O)cc1 | inactive
COc1cc(OC)cc(C2(C#N)CCN(C)CC2)c1 | inactive
N[C@H](C(=O)O)c1cc(=O)[nH]o1 | inactive
CC(C)(C)c1ccc(CN2C(=O)CN=C(c3ccccc3)c3ccccc32)cc1 | inactive
N#Cc1c(Cl)c(Cl)c(Cl)c(C#N)c1Cl | 2.24 µM (active)
